Assay outcomes from PubChem BioAssay.
Rows were chosen to be rich in hits. Some 1.4% of all compounds tested hit in one or more screens of this group.
Akt phos inh – inhibitors of Akt phosphorylation. Neuro2A IGF-stimulated pAkt S473 HTRF, 20 min; hits give low values. activity change, % for hits at 50 µM. hit rate 0.32% among 360,000. AID 651550; in the data active = activity change below about -80%; inconclusive = mostly about -51% to -80%; also: % is scaled to controls: 0 for no effect and ±100 for the full control effect
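Neuro2A cells (4,500/well, DMEM with 0.5% FBS) were treated with compound at a single 50 µM final concentration, stimulated with 6 nM IGF for 20 min at 37 °C, and lysed. Phospho-Akt Ser473 was read by HTRF as 665/615 ratio ×10^4.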
Pin1 inh – blocks the human prolyl isomerase Pin1. AID 504891. hit rate 0.009% among 390,000. Q13526. Potency, µM (doses to about 115 µM), for the others: at the highest dose activity, negative = inhibition, most hits filed as inhibitors. Pin1 FP peptide displacement, HiFluor488, 10 min; active = well fitted inhibition curve with a large enough effect in the polarisation, with a control signal flat, not every such curve was filed as active; inconclusive = small, poorly fitted or top-dose-only effect, or effect the other way, or a change in a side signal; inactive = no such curve, though single readings can be large or run the other way; the % refers to the polarisation; also: potency is read from the fitted curve at half-maximal effect; % is scaled to controls: 0 for no effect and ±100 for the full control effect
Target sequence (Q13526 whole entry, looked up): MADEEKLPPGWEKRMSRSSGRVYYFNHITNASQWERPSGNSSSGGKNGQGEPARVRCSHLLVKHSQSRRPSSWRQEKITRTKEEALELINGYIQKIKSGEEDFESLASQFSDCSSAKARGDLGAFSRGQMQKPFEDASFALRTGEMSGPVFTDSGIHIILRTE
AT treatment – candidate therapy for ataxia-telangiectasia. AID 485349. Potency, µM (series often up to 57.5 µM), for inactives: at the top dose activation, most hits filed as activators. hit rate 0.19% among 320,000. F2112 A-T fibroblasts, KAP-1 phosphorylation AlphaLISA; neocarzinostatin DNA damage 30 min before lysis; also: potency is read from the fitted curve at half-maximal effect; % of control where 0% means no effect; nearly all actives have a fitted effect of over 45% in size
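ATM-like activity read as KAP-1 phosphorylation via AlphaLISA donor/acceptor antibody pairs after lysis and 6 hr at 25C. Cells were ATM-null patient fibroblasts (F2112, hTERT), dosed 60 min, then exposed to the DSB inducer NCS for 30 min.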
TrxR1 substrate – substrates of rat thioredoxin reductase 1; O89049; purified TrxR1 substrate turnover, NADPH consumption readout; Potency, µM (series often up to 114 µM), inactives show at the top dose activity change, negative = substrate turnover; hit rate 0.01% among 390,000; also: potency is read from the fitted curve at half-maximal effect; % is scaled to controls: 0 for no effect and ±100 for the full control effect; nearly all actives have a fitted effect of over 50% in size
Target sequence (O89049 whole entry, looked up): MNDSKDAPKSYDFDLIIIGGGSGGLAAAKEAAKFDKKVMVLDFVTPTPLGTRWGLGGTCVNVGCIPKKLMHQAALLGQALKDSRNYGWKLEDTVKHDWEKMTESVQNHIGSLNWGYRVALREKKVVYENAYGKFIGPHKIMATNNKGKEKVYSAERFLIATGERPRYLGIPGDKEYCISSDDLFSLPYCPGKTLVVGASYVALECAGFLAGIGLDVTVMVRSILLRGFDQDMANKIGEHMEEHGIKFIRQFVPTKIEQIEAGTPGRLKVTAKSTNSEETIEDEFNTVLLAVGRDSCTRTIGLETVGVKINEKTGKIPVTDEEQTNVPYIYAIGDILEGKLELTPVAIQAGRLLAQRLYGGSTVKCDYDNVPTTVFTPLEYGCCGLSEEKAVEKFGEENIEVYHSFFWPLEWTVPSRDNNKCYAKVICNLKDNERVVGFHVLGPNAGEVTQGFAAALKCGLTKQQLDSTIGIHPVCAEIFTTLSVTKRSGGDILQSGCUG
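Rat TrxR1, dispensed at 90 nM, was prereduced with 400 uM NADPH (final) for 5 min at ~22 deg C, then incubated with compound 15 min before 400 uM selenite. A first-read NADPH fluorescence drop versus no-compound background flagged substrates.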
TrxR1 inh – inhibitors of rat thioredoxin reductase 1 | Potency, µM (highest dose often 114 µM), for the others: top-dose activity change, negative = inhibition, most hits filed as inhibitors | hit rate 1% among 390,000 | recombinant rTrxR1, NADPH fluorescence consumption, selenite substrate | O89049; also: potency is read from the fitted curve at half-maximal effect; % is scaled to controls: 0 for no effect and ±100 for the full control effect; nearly all actives have a fitted effect of over 65% in size
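Rat TrxR1 (90 nM in the dispensed reagent) was pre-reduced with 400 uM NADPH for 5 min at room temperature, then incubated with compound for 15 min. After 400 uM selenite was added, NADPH fluorescence (Ex 340/Em 450 nm) was followed for 8 min.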
N370S GC – inhibitors or activators of N370S glucocerebrosidase for Gaucher disease. P04062. N370S GC spleen homogenate, 4MU-glucoside fluorescence. Potency, µM (series often up to 59.4 µM), without a hit: at the highest dose activity change, negative = inhibition, most hits filed as inhibitors. hit rate 0.092% among 330,000. AID 2101;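 also: potency is read from the fitted curve at half-maximal effect; 0% = full enzyme activity and -100% = no enzyme basal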
Starred values were filed as active, the others as inactive; i = inactive; ? = inconclusive; · = no result shown; ! = repeats disagree; [ ] = another dose, or the depositor's remark. Unless noted, calls follow the shape of the dose curve; as a rule, active = well fitted curve in the direction sought with a large enough effect; inconclusive = small, poorly fitted or top-dose-only effect, or another doubt; inactive = no such curve, though single readings can be large; an effect the other way counts as inactive or inconclusive.

SMILES	Akt phos inh	Pin1 inh	AT treatment	TrxR1 substrate	TrxR1 inh	N370S GC
Cc1ncc(N=Nc2ccc(F)cc2)c(-c2ccc(Cl)cc2)n1	-118%*	-10%	3%	6%[57.1 µM]	8%[57.1 µM]	-1%
CCOC(=O)CN(C(=O)CNC(=O)c1ccco1)C(C(=O)NC1CCCCC1)c1cccs1 (stereo not given)	i	21%	6%	-5%	-14%	11%
COc1ccccc1NC(=S)NN=C(C)c1ccccn1	i	1%	·	-6%	11µM*	·
CCCNC(=O)OCCC12CC3CC(CC(C3)C1)C2	i	-9%	32µM*	-2%	-1%	7%
Cn1ncc(Oc2ccc([N+](=O)[O-])cc2)c(Cl)c1=O	i	-2%	40µM*	6%	11%[57.1 µM]	-1%
Cn1nnnc1Sc1ncnc2scc(-c3cccc([N+](=O)[O-])c3)c12	·	-14%	·	·	·	·
Cc1ccc(S(=O)(=O)Cc2cc(F)c([N+](=O)[O-])cc2[N+](=O)[O-])cc1	i	-10%	6%	-1%	18µM*	-21%
Cc1ccc(C)c(-n2c(SCC(=O)NCC3CCCO3)nnc2-c2ccoc2C)c1 (stereo not given)	i	·	11%	3%	28µM*	-6%
Cn1c(SCC(=O)NCc2ccc3c(c2)OCO3)nnc1-c1cccs1	i	-4%	2%	-5%	-15%	4%
OC(C[n+]1ccccc1Cl)c1ccccc1 (stereo not given)	·	·	·	3%[0.0914 µM]	3%[0.0914 µM]	·
CCCc1cc(=O)oc2c3c(ccc12)OCN(Cc1ccccc1OC)C3	·	6%	·	i	22µM*	·
CCOc1ccccc1N1CC(C(=O)Nc2ccc(C(=O)O)cc2)CC1=O (stereo not given)	-112%*	-1%	-10%	-2%	-6%	5%
O=c1cc(-c2ccccc2Cl)oc2c(NS(=O)(=O)c3cc(Cl)cc(Cl)c3O)ccc(O)c12	i	22µM*	-5%	3%	8%	7%
Cn1nc(C(=O)NCc2ccccn2)c2ccccc2c1=O	-94%*	8%	-5%	-7%	-6%	27%[2.35 µM]
O=c1c2ccccc2oc2ccc(-c3ccoc3)cc12	·	·	·	14%	?	·
CCC1CC=CC2C1C(=O)N(Cc1ccccc1)C2c1ccc(C(F)(F)F)cc1 (stereo not given)	·	-4%	·	-1%	11%[57.1 µM]	-2%
Cc1cccc(OC(=O)c2cccnc2)c1C	i	2%	-8%	-6%	8%	-2%
Cc1cc(=O)[nH]c(-n2nc(C)c(Oc3ccccc3O)c2C)n1	-110%*	-6%	-5%	12%[57.1 µM]	12%[57.1 µM]	-3%
CCCOc1ccc(N2C(=O)CC(NCC#N)C2=O)cc1 (stereo not given)	i	4%	3%	-7%[57.1 µM]	9%[57.1 µM]	-3%
Cc1nn(-c2ccccc2)c(Cl)c1CN(C(=O)CCl)c1cccc2ccccc12	i	?	6%	-1%	?	-5%
Oc1c(Cl)cc(Cl)c2c1NCCC2	i	0%	-13%	-7%	2.2µM*	-5%
O=C1C=C(NCc2ccccc2)c2ccccc2C1=O	i	?	12%[11.5 µM]	16µM*	?	-20%
Cc1ccc(Nc2cc(C)c(C#N)c3nc4ccccc4n23)c(C)c1	·	10%	·	9%	?	·
O=C(NCc1ccco1)c1ccccc1-c1ccccc1	i	4%	·	5%	13%	3%
CCc1ccccc1NC(=O)CN(C)S(=O)(=O)c1cccc2nsnc12	·	-3%	·	-7%	12%	·
SMILES	Akt phos inh	Pin1 inh	AT treatment	TrxR1 substrate	TrxR1 inh	N370S GC
COc1ccc(NS(=O)(=O)c2cc3[nH]c(=O)c(=O)[nH]c3cc2C)cc1OC	·	-2%	·	2%[57.1 µM]	10%[57.1 µM]	·
O=C(NCc1nnc(-c2nc3ccccc3[nH]2)o1)C1CCCCC1	·	-3%	·	·	·	·
O=C(C[n+]1cccc2cc(Cl)ccc21)c1ccc(Br)cc1	·	·	·	4%	27%	·
COc1ccc(C(=O)/C=C/C(=O)N(CC(=O)NC2CCCCC2)Cc2cccs2)c(O)c1	i	23%	6%	3%	1µM*	-2%
CCSc1nnc(NC(=O)c2ccc(Br)s2)s1	-81%*	-1%	-7%	9%[57.1 µM]	26%[57.1 µM]	-4%
Cc1cccc(N2C(=O)C(Cl)=C(Nc3c(C)n(C)n(-c4ccccc4)c3=O)C2=O)c1C	i	6%	-4%	6%	22µM*	-1%
Cc1cccc2cc(CN(CC3CCCO3)C(=O)c3ccco3)c(=O)[nH]c12 (stereo not given)	i	-5%	4%	9%	16µM*	16%
CC(=O)CCS(=O)(=O)c1ccc(NC(C)=O)cc1	i	-6%	·	12%	40µM*	1%
Cc1cc(SC#N)cc(C)c1NC(=O)CCl	i	-3%	-19%	-7%	50µM*	8%
CC(=O)Nc1nc(C)c(C(C)=O)s1	-106%*	4%	2%	4%[57.1 µM]	-4%[57.1 µM]	0%
Cc1cc2c(s1)c1cnn(Cc3c(F)ccc(F)c3F)c(=O)c1n2C	·	27%	·	·	·	·
Cc1onc(-c2ccccc2)c1C(O)c1ccc(F)cc1 (stereo not given)	i	-3%	32µM*	-8%	5%	-7%
COc1ccc(C2C(C#N)=C(N)Oc3cc(C)n(Cc4ccco4)c(=O)c32)cc1 (stereo not given)	i	?	-3%	1%	3.2µM*	2%
Cc1ccc(N2C(=O)CC(N(O)C3CC(=O)N(c4ccc(C)cc4)C3=O)C2=O)cc1 (stereo not given)	i	1%	0%	2%[57.1 µM]	?	8%
Cc1noc(C)c1-c1ccc2ncnc(NC(C)c3ccccc3)c2c1 (stereo not given)	·	-1%	·	·	·	0%
CC(=O)Nc1nnc(SCc2cc(=O)c3cccc(Cl)c3[nH]2)s1	·	20%	·	-5%[57.1 µM]	0%[57.1 µM]	·
CCOc1ccc(C(=O)OC(C)C(=O)N2CCN(Cc3ccccc3)CC2)cc1 (stereo not given)	i	1%	8%	8%[57.1 µM]	14%[57.1 µM]	·
CC1=C(C#N)c2nc(N)c(C#N)c(C)c2/C1=C\c1ccc(OCC(=O)O)c(Cl)c1	i	?	-4%	10%	50µM*	-17%
Cc1cccc(NC(=S)NC(=O)/C=C/c2ccco2)n1	i	3%	-11%	-1%[57.1 µM]	-16%[57.1 µM]	-17%
